Test results published in PubChem BioAssay (NCATS).
Results filed as inconclusive are left out. A call without a number means that no potency is given here. Activity calls are given as the source filed them. The call rests on the fitted dose curve; in most records, active means well fitted inhibition curve with a large enough effect; inconclusive means small, poorly fitted or top-dose-only effect; inactive means flat fitted curve, though single readings scatter.
Potency means the concentration at half of the fitted maximal effect.

Assay: BET inhibitor-based combinations targeting novel dependencies in MECOM-rearranged (r) AML: AML-194 cell line (AID 2202237; further: nearly all actives have a fitted effect of over 40% in size)
Conditions: AML-194 (MECOM-r AML) viability, CellTiter-Glo, 48 h; series mostly up to 46 µM
Method in brief: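 AML cell lines seeded at 500 cells/well, treated with 11-point dose curves for 48 h. Viability by CellTiter-Glo luminescence, normalised to DMSO and empty wells; activity expressed as AUC and per-cell-line Z-transformed AUC.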
For `COc1cc(NC(=O)c2ccc(-c3ccc(Cl)cc3)o2)cc(OC)c1`, the Potency was “inactive”. With `Cc1cn([C@@H]2C[C@@H](O)[C@H](CO)O2)c(=O)[nH]c1=O` the Potency was “inactive”. In the case of `OC[C@@H](O)[C@@H](O)[C@H](O)[C@@H](O)CO`, the Potency is reported as “inactive”. For `O=C(O)C(O)Cc1ccc(O)c(O)c1` (stereo not given), the Potency was “inactive”. For `Cc1cccc(-c2nn(C(=S)Nc3ccccc3)cc2-c2ccnc3ccccc23)n1`, the Potency was “inactive”. For `CC(C)(C)COc1ccc(-n2cc(C(=O)O)cn2)cc1C#N`, the Potency was “inactive”. For `C1CCC(C(CC2CCCCN2)C2CCCCC2)CC1` (stereo not given), the Potency was 7.42 µM (active). In the case of `CC(C)C(C)C=CC(C)C1CCC2C3=CC=C4CC(O)CCC4(C)C3CCC21C` (stereo not given), the Potency is reported as “inactive”. For `CO[C@@H]1[C@@H](OC(N)=O)[C@@H](O)[C@H](Oc2ccc3c(O)c(NC(=O)c4ccc(O)c(CC=C(C)C)c4)c(=O)oc3c2C)OC1(C)C`, the Potency was “inactive”. In the case of `CCN1CCN(CC(=O)Nc2ccc(-c3cccc4c(=O)cc(N5CCOCC5)oc34)c3sc4ccccc4c23)CC1`, the Potency is reported as 3.23 µM (active). For `COc1cccc2c1C(=O)c1c(O)c3c(c(O)c1C2=O)C[C@@](O)(C(=O)CO)C[C@@H]3O[C@H]1C[C@H](N)[C@H](O)[C@H](C)O1`, the Potency was 0.186 µM (active). In the case of `Cn1cc(C2=C(c3c4n(c5ccccc35)CCC(CN)C4)C(=O)NC2=O)c2ccccc21` (stereo not given), the viability (% of control) is reported as 98.9% [at 8.46 µM] (inactive). With `COCCCN1CCC(NC(=O)c2cc(Cl)c(N)c3c2OCC3)CC1` the Potency was “inactive”. With `c1ccc2c(-c3cnn4cc(-c5ccc(N6CCNCC6)cc5)cnc34)ccnc2c1` the Potency was 2.63 µM (active). For `CCN(CC)CCCCNc1ncc2cc(-c3cc(OC)cc(OC)c3)c(NC(=O)NC(C)(C)C)nc2n1`, the Potency was 16.6 µM (active). In the case of `CN1C(C(=O)Nc2ccccn2)=C(O)c2sc(Cl)cc2S1(=O)=O`, the Potency is reported as “inactive”. With `CS(=O)(=O)OCCCCOS(C)(=O)=O` the Potency was “inactive”. In the case of `OC(c1cc(C(F)(F)F)nc2c(C(F)(F)F)cccc12)C1CCCCN1` (stereo not given), the Potency is reported as 20.9 µM (active). With `Cc1ccc(O)c(C(CCN(C(C)C)C(C)C)c2ccccc2)c1` (stereo not given) the Potency was “inactive”. With `COc1cc(OC)c(C(=O)CCCN2CCCC2)c(OC)c1` the Potency was “inactive”. For `S=c1nc[nH]c2nc[nH]c12`, the Potency was 0.59 µM (active). In the case of `CN[C@@H]1CN(c2ccc3c(=O)c(C(=O)O)cn(-c4nccs4)c3n2)C[C@@H]1OC`, the Potency is reported as 1.29 µM (active). For `CC[C@@H]1C(=O)N(C)c2cnc(Nc3ccc(C(=O)NC4CCN(C)CC4)cc3OC)nc2N1C1CCCC1`, the Potency was 0.332 µM (active). For `O=C(Nc1cc(Cl)cc2c1[nH]c1cnccc12)c1cccnc1`, the Potency was “inactive”. For `C[C@](Cc1c[nH]c2ccccc12)(NC(=O)OC1C2CC3CC(C2)CC1C3)C(=O)NC[C@H](NC(=O)CCC(=O)O)c1ccccc1` (stereo not given in full), the Potency was “inactive”. For `C[C@@H](CN1CC(=O)NC(=O)C1)N1CC(=O)NC(=O)C1`, the Potency was 16.6 µM (active). In the case of `CC1=C(C)C(=O)C(C(CCCCCC(=O)O)c2ccccc2)=C(C)C1=O` (stereo not given), the Potency is reported as “inactive”. In the case of `C[C@]12C=CC(=O)C=C1CC[C@@H]1[C@@H]2C(=O)C[C@@]2(C)[C@H]1CC[C@]2(O)C(=O)CO`, the Potency is reported as “inactive”. In the case of `Cc1ccc(C(=O)Nc2cccc(C(F)(F)F)c2)cc1Nc1nc(-c2cccnc2)nc2c1cnn2C`, the Potency is reported as 10.5 µM (active). With `COc1ccc(-n2c(C)c([N+](=O)[O-])c3ccc(O)cc32)cc1` the Potency was “inactive”.
